According to PubChem BioAssay (NCATS):
Records with an inconclusive call do not appear. The source made the active and inactive calls. Unless noted, the call rests on the fitted dose curve; in most records, active means well fitted curve in the direction sought with a large enough effect; inconclusive means small, poorly fitted or top-dose-only effect, or another doubt; inactive means no such curve, though single readings can be large; an effect the other way counts as inactive or inconclusive.

Legend:
[1] = Cell Viability - BJ (AID 421; calls by dose curve;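 further: potency means the concentration at half of the fitted maximal effect; cells exposed to compound for 40 hours at 37 °C before readout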); settings: BJ fibroblast viability, qHTS
In short: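 Luminescent ATP signal (CellTiter-Glo, 20 min at room temperature) served as the read-out of viable BJ cells after 40 hours of compound treatment. Responses were scaled between DMSO and 100 uM tamoxifen, and AC50 values were obtained by Hill modeling.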

[2] = Cell Viability - Jurkat (AID 426;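 active means dose-dependent loss of cell ATP signal giving a full or clear fitted curve, ranked by lower potency value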; further: potency means the concentration at half of the fitted maximal effect); settings: qHTS
In short: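 Jurkat (clone E6-1, human T-cell leukemia) cells, 5000/well in complete medium, were exposed to compound for 40 hr at 37 °C. Viability was read as intracellular ATP by CellTiter-Glo luminescence; AC50 came from Hill fits of concentration-response data.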

[3] = Cell Viability - Hek293 (AID 427;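 active means compounds whose dose-response curve shows a full or clear partial loss of cell viability, called from curve shape rather than a numeric limit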;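 further: potency means the concentration at half of the fitted maximal effect; cells exposed to compound for 40 hours at 37 °C before reading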); settings: qHTS
In short: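 Luminescent ATP read-out (CellTiter-Glo, 20 min RT) after 40 hr compound exposure at 37 °C in complete medium. Signal normalized to DMSO (basal) and 100 uM tamoxifen (100% inhibition); concentration-response fitted with the standard Hill equation to give AC50.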

[4] = Cell Viability - HepG2 (AID 433; calls by dose curve;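 further: potency means the concentration at half of the fitted maximal effect; potency for ATP loss meaning cytotoxicity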); settings: qHTS
In short: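 HepG2 hepatocellular carcinoma cells (1500/well) were treated with compounds for 40 h at 37 °C in complete medium; intracellular ATP was read by CellTiter-Glo luminescence. Data were normalized to DMSO and 100 uM tamoxifen, and AC50 came from Hill fits.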

[5] = Cell Viability - MRC5 (AID 434; calls by dose curve;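 further: potency means the concentration at half of the fitted maximal effect; potency reflects cytotoxicity seen as loss of intracellular ATP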); settings: MRC5 lung fibroblast viability, qHTS
In short: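 MRC5 normal human lung fibroblasts (1500/well) were treated with compounds for 40 hr at 37 °C in complete medium, and viable cells were measured as intracellular ATP by CellTiter-Glo luminescence. AC50 came from Hill fits, normalized to DMSO and 100 uM tamoxifen.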

[6] = Cell Viability - SK-N-SH (AID 435; calls by dose curve;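 further: potency means the concentration at half of the fitted maximal effect; compound exposure lasted 40 h at 37 °C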); settings: SK-N-SH neuroblastoma cell viability qHTS
In short: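 SK-N-SH human neuroblastoma cells (1500/well) were exposed to compounds in complete medium for 40 h at 37 °C, and intracellular ATP was then measured by CellTiter-Glo luminescence. AC50 was taken from Hill fits, normalized to DMSO and 100 uM tamoxifen.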

[7] = biological target: Mitogen-activated protein kinase 10 (Mus musculus) (UniProt Q61831); test: JNK3 AlphaScreen Assay (AID 530; active means well fitted curve in either direction with a large enough effect, not every such curve was filed as active;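 further: kinase came from lysate of stimulated human HepG2 cells; signal reports phosphorylation of biotinylated GST-cJun 1-79 at Ser73 with 10 µM ATP; on the % scale 0 is the no-effect control and ±100 the full control effect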)
In short: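 JNK3 came from HepG2 lysates pre-activated with IL-1beta and TNF-alpha and phosphorylated biotinylated GST-cJun (1-79) at 10 uM ATP, pH 7.6, room temperature. Compounds were titrated. AlphaScreen signal used anti-phospho-cJun (Ser73) antibody.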

[8] = Cell Viability - N2a (AID 540); settings: N2a mouse neuroblastoma cell viability; at 92.2 µM (top of the series);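 further: plate controls were DMSO alone for no effect and tamoxifen control for full effect; nearly all actives have a fitted effect of over 45% in size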
In short: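 Mouse neuroblastoma N2a cells (1500/well) were preincubated 5 hr at 37 °C, then exposed to compounds for 40 hr at 37 °C in complete medium. Viability was read as intracellular ATP by CellTiter-Glo luminescence; AC50 from Hill fits.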

[9] = Cell Viability - NIH 3T3 (AID 541); settings: NIH 3T3 cell viability, qHTS; at 92.2 µM (top of the series);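 further: plate controls were DMSO alone for no effect and tamoxifen positive control for full effect; nearly all actives have a fitted effect of over 25% in size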
In short: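 NIH 3T3 mouse embryo fibroblasts (1000 cells/well) were plated in complete medium and treated with compound for 40 hr at 37 °C. Viability was read as intracellular ATP by CellTiter-Glo luminescence; AC50 values came from Hill-equation fits of concentration-response data.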

[10] = Cell Viability - HUV-EC-C (AID 542); further: on the % scale 0 is the no-effect control and ±100 the full control effect; nearly all actives have a fitted effect of over 35% in size
In short: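 HUV-EC-C normal human vascular endothelial cells, 1000 cells/well, pre-incubated 5 hr at 37 °C, then exposed to compounds for 40 hr at 37 °C in complete medium. Viability measured as intracellular ATP by CellTiter-Glo luminescence; AC50 from Hill fits.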

[11] = Cell Viability - H-4-II-E (AID 543); further: on the % scale 0 is the no-effect control and ±100 the full control effect; nearly all actives have a fitted effect of over 35% in size
In short: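 Rat hepatoma H-4-II-E cells (1500/well) were plated, incubated 5 hr at 37 °C, then exposed to compounds for 40 hr at 37 °C. Cellular ATP was read by CellTiter-Glo luminescence; AC50 came from Hill-equation fits of concentration-response data.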

[12] = Cell Viability - SH-SY5Y (AID 544);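 further: 0% = DMSO alone and -100% = 100 µM tamoxifen; nearly all actives have a fitted effect of over 55% in size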
In short: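 Human neuroblastoma SH-SY5Y cells (1500/well) in complete medium were exposed to compounds for 40 hr at 37 °C; intracellular ATP was then quantified by CellTiter-Glo luminescence after 20 min at room temperature. AC50 came from Hill-equation concentration-response fits.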

[13] = Cell Viability - Renal Proximal Tubule (AID 545);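 further: 0% = DMSO only and -100% = 100 µM tamoxifen; nearly all actives have a fitted effect of over 40% in size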
In short: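 Primary rat renal proximal tubule cells (1000/well) were treated with compounds for 40 hr at 37 °C in complete medium. Intracellular ATP was measured by CellTiter-Glo luminescence, and AC50 values came from Hill-equation fits of concentration-response data.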

[14] = Cell Viability - Mesenchymal (AID 546);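 further: cells exposed to compound for 40 hours before reading; 0% = DMSO only and -100% = 100 µM tamoxifen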
In short: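 Normal human renal glomerulus-derived kidney mesenchymal cells, 1000 per well in complete medium, were treated with compounds for 40 hr at 37 °C. Viability was read as intracellular ATP by CellTiter-Glo luminescence; AC50 values came from Hill-equation fits of qHTS concentration-response data.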

[15] = Cellular Toxicity (caspase-3) HepG2 (AID 654);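 further: cells exposed to compound for 16 hours before reading; 0% = DMSO alone and 100% = caspase signal from 100 µM tamoxifen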
In short: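 HepG2 cells (1500/well) in complete medium were treated with compounds for 16 hr at 37 °C. Caspase-3/7 activity was then read as luminescence from peptide-aminoluciferin cleavage. AC50 came from Hill fits, normalized to DMSO and 100 uM tamoxifen.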

[16] = Cellular Toxicity (caspase-3) HUV-EC-C (AID 656);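 further: 0% = DMSO basal and 100% = 100 µM tamoxifen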
In short: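 HUV-EC-C endothelial cells, 1000/well, were pre-incubated 5 hr at 37°C, then exposed to compounds for 16 hr at 37°C. Caspase-Glo 3/7 luminescence was read after 20 min at room temperature. AC50 came from Hill fits, normalized to DMSO and 100 uM tamoxifen.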

[17] = Cellular Toxicity (caspase-3) SHSY5Y (AID 657)
In short: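 SH-SY5Y human neuroblastoma cells (1500/well) were treated with compounds for 16 h at 37 °C, then Caspase-Glo 3/7 luminescence was read after 1 h at room temperature. Data normalized to DMSO and 10 uM staurosporine; AC50 from Hill fits.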

[18] = Cellular Toxicity (caspase-3) BJ (AID 658);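 further: 0% = DMSO basal and 100% = 10 µM staurosporine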
In short: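 Luminescent aminoluciferin-substrate cleavage reports caspase 3/7 activity in normal human BJ fibroblasts after 16 hr compound exposure at 37 °C. Normalized to DMSO (basal) and 10 uM staurosporine (100%); AC50 from Hill fit of concentration-response.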

[19] = Cellular Toxicity (caspase-3) MRC-5 (AID 659);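 further: 0% = DMSO basal and 100% = 10 µM staurosporine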
In short: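 Luminescence from caspase-cleaved aminoluciferin substrate (Caspase-Glo 3/7, 1 hr RT) reports caspase 3/7 activity in MRC-5 lung fibroblasts after 16 hr compound exposure. Normalized to DMSO basal and 10 uM staurosporine as 100%; AC50 from Hill fits.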

[20] = Cellular Toxicity (caspase-3) Mesangial (AID 660);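 further: cells exposed to compound for 16 h before the caspase read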
In short: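 Human renal glomerular mesangial cells (1000/well) were treated with compounds for 16 h at 37 °C in complete medium, then caspase 3/7 activity was read by Caspase-Glo luminescence. Data were normalized to DMSO and 100 uM tamoxifen; AC50 from Hill fits.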

[21] = Cellular Toxicity (caspase-3) SK-N-SH (AID 661);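 further: 0% = DMSO basal and 100% = 10 µM staurosporine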
In short: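 SK-N-SH human neuroblastoma cells (1500/well) were treated with compounds for 16 hr at 37 °C in complete medium; caspase 3/7 activity was read by Caspase-Glo luminescence. AC50 came from Hill fits of data normalized to DMSO and 10 uM staurosporine.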

[22] = Cellular Toxicity (caspase-3) H-4-II-E (AID 663);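 further: cells exposed to compound for 16 hr before readout; 0% = DMSO basal and 100% = 100 µM tamoxifen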
In short: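 Luminescence from caspase-cleaved aminoluciferin substrate, read 20 min after reagent addition, reports caspase 3/7 activation in rat H-4-II-E cells after 16 hr compound exposure. Normalized to DMSO (basal) and 100 uM tamoxifen (100%); AC50 from Hill fits.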

CCOc1cc(C=O)ccc1O
inactive: Potency [1] > 92 µM | Potency [2] > 92 µM | Potency [3] > 92 µM | Potency [4] > 92 µM | Potency [5] > 92 µM | Potency [6] > 92 µM | outcome [7] | activity change, negative = cytotoxicity [8] -1.75% | activity change, negative = cytotoxicity [9] 1.57% | outcome [10] | outcome [11] | outcome [12] | outcome [13] | outcome [14] | outcome [15] | outcome [16] | outcome [17] | outcome [18] | outcome [19] | outcome [20] | outcome [21] | outcome [22]
